The values that follow come from PubChem BioAssay AID1347418 (Sanford-Burnham Center for Chemical Genomics, 2020).

Where “and” joins values, the source holds several entries; their conditions need not be identical. Identical values can stand only once. Screen size: about 1,300 compounds; about 750 (58%) were called active. The list shows a part of the results. Some structures have more than one record in an assay (separate samples or runs), and their calls can disagree.

For the assay, the target named is Sulfhydryl oxidase 1 (Homo sapiens) (UniProt O00391). Kind of assay: QSOX1 enzyme inhibitors, primary screen, biochemical, ROS-Glo H2O2 luminescence, HTS (AID 1347418). The following applies: recombinant QSOX1, ROS-Glo H2O2 luminescence, at 12.5 µM, stronger effect = higher value; active = any value above zero unless noted.
Sulfhydryl oxidase 1 (Homo sapiens), sequence (O00391 whole entry, looked up): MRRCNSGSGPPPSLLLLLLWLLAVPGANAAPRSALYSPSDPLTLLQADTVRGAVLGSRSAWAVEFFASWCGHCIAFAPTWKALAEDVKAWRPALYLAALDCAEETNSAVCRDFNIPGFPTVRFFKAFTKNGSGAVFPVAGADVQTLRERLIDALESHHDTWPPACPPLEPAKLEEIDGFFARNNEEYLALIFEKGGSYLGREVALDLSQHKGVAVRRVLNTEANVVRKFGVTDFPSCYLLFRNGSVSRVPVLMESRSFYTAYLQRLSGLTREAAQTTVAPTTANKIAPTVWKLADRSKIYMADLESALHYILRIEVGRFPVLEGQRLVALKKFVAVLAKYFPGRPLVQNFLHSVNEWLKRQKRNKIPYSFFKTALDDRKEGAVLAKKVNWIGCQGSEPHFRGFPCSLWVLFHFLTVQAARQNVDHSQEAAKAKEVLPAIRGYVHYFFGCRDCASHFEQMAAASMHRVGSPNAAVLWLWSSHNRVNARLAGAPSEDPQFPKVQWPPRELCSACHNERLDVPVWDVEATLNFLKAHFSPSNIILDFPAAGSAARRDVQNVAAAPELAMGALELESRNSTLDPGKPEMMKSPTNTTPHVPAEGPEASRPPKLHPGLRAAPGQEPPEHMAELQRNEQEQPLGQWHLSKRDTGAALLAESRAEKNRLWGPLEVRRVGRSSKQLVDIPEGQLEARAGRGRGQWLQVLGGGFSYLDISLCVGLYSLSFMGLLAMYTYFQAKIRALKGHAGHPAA
Turning to `NC(=O)CN1CC(O)CC1=O` (centres undefined), the inhibition was 1.1% [setting not given] (active).
With `CC(C)=CCOc1c2occc2cc2ccc(=O)oc12`, the inhibition was 2.6% [setting not given] (active).
On to `CCCN(CCC)[C@@H]1CCc2cccc(O)c2C1`, for which the inhibition is 3.9% (active).
The figure for `C=CCN1C[C@@H](C)N([C@H](c2ccc(C(=O)N(CC)CC)cc2)c2cccc(OC)c2)C[C@@H]1C` is -4.2% (inactive); for `N[C@@]1(C(=O)O)CC[C@@H](C(=O)O)C1` it is -1.7% (inactive).
In the case of `O=C(O)Cc1cnc[nH]1`, the inhibition is 4.8% (active).
As to `O=C(O)[C@@H]1CCN1`, the inhibition is 9.3% (active).
The figure for `CN[C@@H]1C[C@@H](c2ccc(Cl)c(Cl)c2)c2ccccc21` is -1.2% (inactive); for `Cc1c(C(=O)c2cccc3ccccc23)c2cccc3c2n1[C@H](CN1CCOCC1)CO3` it is 7.5% [setting not given] (active); for `CN1CCc2cc(O)cc3c2[C@H]1Cc1ccc(O)c(O)c1-3` it is 25.4% (active).
For `CCCCCCCCCCCCCC(=O)O[C@@H]1[C@@H](C)[C@@]2(O)[C@@H](C=C(CO)C[C@@]3(O)C(=O)C(C)=C[C@@H]23)C2C(C)(C)[C@@]21OC(C)=O` (some centres undefined), the inhibition is 1.1% (active).
The figure for `CC(=O)[C@H]1CC[C@H]2[C@@H]3CC[C@H]4C[C@H](O)CC[C@]4(C)[C@H]3C(=O)C[C@]12C` is -0.2% [setting not given] (inactive).
With `CC(=O)[C@H]1CC[C@H]2[C@@H]3CC[C@H]4C[C@](C)(O)CC[C@]4(C)[C@H]3CC[C@]12C` the figure was 0.1% [setting not given] (active).
The figure for `C=C(C)[C@H]1CN[C@H](C(=O)O)[C@H]1CC(=O)O` is -6.1% (inactive); for `Cc1cccc(C)c1NC(=O)CN1CCCC1=O` it is 3% [setting not given] (active).
`CC(C)(C)NCC(O)c1ccccc1Cl` (centres undefined): the inhibition was -0.6% (inactive).
For `C[C@]12Cc3cn4c(nc3C=C1CCC1C2CC[C@@]2(C)[C@H]1CC[C@@]2(O)C#N)nc1ccccc14` (some centres undefined), the inhibition is 2.7% (active).
Take `OC1CCCCC1N1CCC(c2ccccc2)CC1` (centres undefined): the inhibition was -0.9% [setting not given] (inactive).
The figure for `CC(N)[C@H](O)c1ccc(O)c(O)c1` (some centres undefined) is 10.4% [setting not given] (active); for `C#CCN[C@H](C)Cc1ccccc1` it is 4.3% [setting not given] (active); for `CC(C)NC(C)Cc1ccc(I)cc1` (centres undefined) it is 5.2% [setting not given] (active).
The figure for `CC(Cc1ccc(O)cc1)NCC(O)c1cc(O)cc(O)c1` (centres undefined) is 7.9% [setting not given] (active).
Consider `O=C(CCCN1CCC2(CC1)C(=O)NCN2c1ccccc1)c1ccc(F)cc1`, for which the inhibition was -1% [setting not given] (inactive).
With `COc1cc(CC(C)N)c(OC)cc1I` (centres undefined) the figure was 4.3% [setting not given] (active); with `CCCN1CCC[C@H](c2cccc(O)c2)C1`, 0.7% (active).
The figure for `CC(C)N(CCC(C(N)=O)(c1ccccc1)c1ccccn1)C(C)C` (centres undefined) is 6.1% [setting not given] (active); for `COc1ccc2c(c1)c(CCN1CCOCC1)c(C)n2C(=O)c1cccc(Cl)c1Cl` it is 1.4% (active); for `NC(C(=O)O)c1cc(=O)[nH]o1` (centres undefined) it is -2.4% (inactive).
With `Cn1cnc(CCN)c1`, the inhibition is -4.6% (inactive).
The figure for `CN1C2CCC1CC(OC(c1ccccc1)c1ccccc1N)C2` (centres undefined) is 1.1% (active); for `NC(N)=NOCCC(N)C(=O)O` (centres undefined) it is -1% (inactive); for `CCCN1CCc2cc(O)cc3c2[C@H]1Cc1ccc(O)c(O)c1-3` it is 29.9% (active).
With `CCCN1CCC[C@@H]2Cc3[nH]ncc3C[C@H]21` the figure was -2.4% (inactive); with `Ic1ccccc1CNC1C2CCN(CC2)C1C(c1ccccc1)c1ccccc1` (centres undefined), -6.2% (inactive).
With `NC(N)=NOCC[C@H](N)C(=O)O` the figure was 4% [setting not given] (active); with `CCCC(C)(COC(N)=O)COC(=O)NC(C)C` (centres undefined), 1.5% [setting not given] (active); with `COc1ccc2c(c1)C13CCCCC1C(C2)N(C)CC3` (centres undefined), -2.3% [setting not given] (inactive).
Take `NC(CCCCCP(=O)(O)O)C(=O)O` (centres undefined): the inhibition was -4.6% (inactive).
Turning to `O=C1NCN(c2ccccc2)C12CCN(CC1COc3ccccc3O1)CC2` (centres undefined), the inhibition was -3.1% (inactive).
The figure for `CCCCCCC(C)(C)c1ccc([C@@H]2C[C@H](O)CC[C@H]2CCCO)c(O)c1` is 5.1% [setting not given] (active); for `CN(C(=O)Cc1ccc(Cl)c(Cl)c1)C(CN1CCCC1)c1cccc(OCC(=O)O)c1` (centres undefined) it is 1.2% (active); for `CCCN1CCC[C@@H](c2cccc(O)c2)C1` it is -1.9% (inactive).
The figure for `NCCc1c[nH]c2ccccc12` is 5.9% [setting not given] (active); for `CC12CCC3C(CCC4=C(O)C(=O)CCC43C)C1CCC2=O` (centres undefined) it is 0.2% [setting not given] (active); for `O=P1(N(CCCl)CCCl)NCCCO1` (centres undefined) it is 4.8% (active).
With `CN1CCc2cccc(Cl)c2CC1` the figure was -4.5% (inactive); with `Cc1[nH]c2ccc(O)cc2c1CCN`, 16.3% [setting not given] (active).
Take `CC(=O)OCC1=C(C(=O)O)N2C(=O)[C@@H](NC(=O)CCC[C@@H](N)C(=O)O)[C@H]2SC1`: the inhibition is -4.2% (inactive).
For the compound `Cc1ccc(S(=O)(=O)N[C@@H](CCCCN)C(=O)CCl)cc1`, the inhibition was 2.5% (active).
The figure for `O=C1CCCN1CC#CCN1CCCC1` is -8.1% [setting not given] (inactive); for `NC(=O)c1ccc(OCC(O)CN2CC=C(c3ccc(F)cc3)CC2)cc1` (centres undefined) it is 0.4% (active); for `Oc1ccc2c3c1O[C@H]1c4[nH]c5ccccc5c4C[C@@]4(O)C(C2)N(CC2CC2)CCC314` (some centres undefined) it is 8.5% [setting not given] (active).
With `CC[C@@]1(O)C(=O)OCc2c1cc1n(c2=O)Cc2cc3ccccc3nc2-1`, the inhibition is 6.2% [setting not given] (active).
As to `O=c1c2ccccc2[se]n1-c1ccccc1`, the inhibition was 61% [setting not given] (active).
The figure for `O=[N+]([O-])c1ccc2nc(N3CCNCC3)ccc2c1` is 0.9% (active); for `NN=C(N)N` it is 6.4% (active) and -1.5% (inactive).
With `COc1ccc(C(=O)N2CCCC2=O)cc1` the figure was -3% [setting not given] (inactive); with `CCn1cnc2c(Nc3cccc(Cl)c3)nc(N[C@@H]3CCCC[C@@H]3N)nc21`, 0.3% (active); with `Nc1ccncc1`, -1% [setting not given] (inactive).
Consider `CCCN(CCC)CCc1ccc(O)c(O)c1`, for which the inhibition was 14.4% (active).
The figure for `CCN1C[C@@]2(COC)C3[C@@H](OC)C4[C@@H]1C3([C@@H]1C[C@@]3(O)[C@H](OC(=O)c5ccccc5)[C@@H]1[C@]4(OC(C)=O)[C@@H](O)[C@@H]3OC)[C@H](OC)C[C@H]2O` is 2.6% (active).
The figure for `O=C(O)c1cc[c]([Hg][Cl])cc1` is -7.7% (inactive); for `NC(Cc1ccc(N(CCCl)CCCl)cc1)C(=O)O` (centres undefined) it is 32.1% (active); for `NCCc1ccc(O)cc1` it is -0.2% [setting not given] (inactive).
The figure for `NC(=O)COc1c(F)cc(SCCNS(=O)(=O)c2ccccc2)cc1F` is 4% (active); for `C[C@]12CCC3C(CC[C@H]4C[C@H](O)CC[C@]34C)C1CC[C@@H]2C(=O)CO` (some centres undefined) it is -1.5% (inactive); for `Cc1o[nH]c(=O)c1CC(N)C(=O)O` (centres undefined) it is 4.2% (active).
For `NC(=O)CN1CCCC1=O`, the inhibition was 2.9% [setting not given] (active).
The figure for `C/C=C(/C)C(=O)O[C@H]1C(C)=C2[C@H]([C@@H]1OC(=O)CCCCCCC)[C@@](C)(OC(C)=O)C[C@H](OC(=O)CCC)[C@@]1(O)[C@H]2OC(=O)[C@@]1(C)O` is -0.7% (inactive); for `C[C@H](Cc1ccc2c(c1)OC(C(=O)O)(C(=O)O)O2)NC[C@H](O)c1cccc(Cl)c1` it is -1.8% (inactive); for `NNC(N)=O` it is 2% (active).
In the case of `CC(NC(C)(C)C)C(=O)c1cccc(Cl)c1` (centres undefined), the inhibition was 0.7% [setting not given] (active).
With `Cc1sc2ccccc2c1CC1=NCCN1` the figure was -3.3% (inactive); with `CCCN(CCC)[C@H]1CCc2c(F)ccc(O)c2C1`, -4.8% (inactive).
Consider `O=c1[nH]c2ccccc2n1C1CCN(CCCC(c2ccc(F)cc2)c2ccc(F)cc2)CC1`, for which the inhibition is 4.6% [setting not given] (active).
The figure for `O=c1[nH]oc2c1CCNC2` is -7.3% (inactive); for `CC(CCc1ccccc1)NC(C)C(O)c1ccc(O)cc1` (centres undefined) it is 0.8% (active); for `N[C@@H](CCl)C(=O)O` it is -3.4% (inactive).
As to `O=C1/C(=C/c2ccccc2)C[C@@]2(O)[C@H]3Cc4ccc(O)c5c4[C@@]2(CCN3CC2CC2)[C@H]1O5`, the inhibition was -0.8% [setting not given] (inactive).
The figure for `CC12NC(Cc3ccccc31)c1ccccc12` (centres undefined) is 1.2% [setting not given] (active); for `N#CC(C#N)=Cc1ccc(O)c(O)c1` it is 31.5% (active).
The figure for `CC(N)Cc1c[nH]c2ccc(OCc3cccs3)cc12` (centres undefined) is 0.1% [setting not given] (active); for `O=C(O)CC[N+](=O)[O-]` it is -3.4% [setting not given] (inactive); for `CS(=N)(=O)CC[C@H](N)C(=O)O` (some centres undefined) it is 2% (active).
`C=C(C)[C@H]1Cc2c(ccc3c2O[C@@H]2COc4cc(OC)c(OC)cc4[C@@H]2C3=O)O1`: the inhibition is 8.2% [setting not given] (active).
With `NC(Cc1cc(O)c(O)cc1O)C(=O)O` (centres undefined), the inhibition was 12% (active).
For the compound `CC(N)Cc1c[nH]c2ccc(O)cc12` (centres undefined), the inhibition was 20.8% [setting not given] (active).
With `O=S1(=O)N(CCN2CC=C(c3c[nH]c4cc(F)ccc34)CC2)c2cccc3c2N1CCC3` the figure was 4.2% (active); with `C/C(O)=C(\C#N)C(=O)Nc1cc(Br)ccc1Br`, -1.3% (inactive).
For the compound `CCS(=O)(=O)Nc1cccc(C(=C2CCCCC2)c2cnc[nH]2)c1`, the inhibition was 1.9% (active).
As for `NCC(CC(=O)O)c1ccc(Cl)cc1` (centres undefined), the inhibition is 1.1% [setting not given] (active).
Take `CC(C)[C@H]1CN[C@H](C(=O)O)[C@H]1CC(=O)O`: the inhibition is 0.8% (active).
The figure for `COc1ccc2c(c1OC)C(=O)O[C@H]2[C@@H]1c2cc3c(cc2CCN1C)OCO3` is -2.2% (inactive); for `O=[N+]([O-])c1cc(O)c(O)c([N+](=O)[O-])c1` it is 13% (active).
